ChEMBL document CHEMBL1961873, “Compounds: GSK PKIS; Assays: Nanosyn kinase panel” (2012)

Tests used:
[1] = target: Ribosomal protein S6 kinase alpha-6 (Homo sapiens) (UniProt Q9UK32); settings: at 1 µM;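 further: each value is a mean inhibition of RSK4 from a GSK PKIS panel screen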
[2] = target: T1, Serine/threonine-protein kinase Sgk1 (Homo sapiens) (UniProt O00141); settings: at 0.1 µM
T1 sequence (whole entry): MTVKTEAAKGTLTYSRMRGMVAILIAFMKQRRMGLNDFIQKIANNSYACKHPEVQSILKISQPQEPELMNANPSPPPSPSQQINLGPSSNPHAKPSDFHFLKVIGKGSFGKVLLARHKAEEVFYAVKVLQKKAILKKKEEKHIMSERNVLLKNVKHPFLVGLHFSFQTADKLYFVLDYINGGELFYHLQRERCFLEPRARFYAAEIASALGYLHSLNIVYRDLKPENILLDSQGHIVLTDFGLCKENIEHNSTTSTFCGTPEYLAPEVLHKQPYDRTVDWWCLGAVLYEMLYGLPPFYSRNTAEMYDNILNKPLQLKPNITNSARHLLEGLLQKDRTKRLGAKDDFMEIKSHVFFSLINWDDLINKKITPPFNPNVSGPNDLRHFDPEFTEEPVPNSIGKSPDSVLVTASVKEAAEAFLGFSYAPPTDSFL

[3] = target: T1, Serine/threonine-protein kinase Sgk1 (Homo sapiens); settings: at 1 µM
[4] = target: T2, Serine/threonine-protein kinase Sgk2 (Homo sapiens) (UniProt Q9HBY8); settings: at 0.1 µM
T2 sequence (whole entry): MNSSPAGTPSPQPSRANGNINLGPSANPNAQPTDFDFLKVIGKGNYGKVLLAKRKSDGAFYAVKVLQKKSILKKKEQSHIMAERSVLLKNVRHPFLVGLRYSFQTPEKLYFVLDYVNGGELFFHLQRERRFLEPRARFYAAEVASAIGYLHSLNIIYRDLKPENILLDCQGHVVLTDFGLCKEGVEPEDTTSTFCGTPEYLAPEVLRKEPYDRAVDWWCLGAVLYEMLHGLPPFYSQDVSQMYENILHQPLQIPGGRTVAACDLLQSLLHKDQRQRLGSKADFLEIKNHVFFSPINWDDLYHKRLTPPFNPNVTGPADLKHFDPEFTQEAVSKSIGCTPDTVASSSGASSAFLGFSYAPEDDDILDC

[5] = target: T2, Serine/threonine-protein kinase Sgk2 (Homo sapiens); settings: at 1 µM
[6] = target: T3, Serine/threonine-protein kinase Sgk3 (Homo sapiens) (UniProt Q96BR1); settings: at 0.1 µM
T3 sequence (whole entry): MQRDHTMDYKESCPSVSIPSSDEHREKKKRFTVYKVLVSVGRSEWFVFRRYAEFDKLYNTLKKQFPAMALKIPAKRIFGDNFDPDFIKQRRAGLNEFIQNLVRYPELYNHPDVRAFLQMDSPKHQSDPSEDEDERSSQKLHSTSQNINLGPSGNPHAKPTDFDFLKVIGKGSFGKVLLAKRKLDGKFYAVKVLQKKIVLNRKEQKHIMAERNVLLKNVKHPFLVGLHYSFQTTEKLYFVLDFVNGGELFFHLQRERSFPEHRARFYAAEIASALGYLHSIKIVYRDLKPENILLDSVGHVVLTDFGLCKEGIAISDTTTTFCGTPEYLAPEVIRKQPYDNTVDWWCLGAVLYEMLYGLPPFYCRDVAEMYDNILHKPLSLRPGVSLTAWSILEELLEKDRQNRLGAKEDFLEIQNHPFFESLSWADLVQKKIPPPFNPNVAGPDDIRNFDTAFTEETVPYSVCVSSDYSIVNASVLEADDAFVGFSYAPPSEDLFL

[7] = target: T3, Serine/threonine-protein kinase Sgk3 (Homo sapiens); settings: at 1 µM
[8] = target: 5'-AMP-activated protein kinase catalytic subunit alpha-1 (Homo sapiens) (UniProt Q13131); settings: at 0.1 µM
Sequence of 5'-AMP-activated protein kinase catalytic subunit alpha-1 (Homo sapiens) (Q13131 whole entry, looked up): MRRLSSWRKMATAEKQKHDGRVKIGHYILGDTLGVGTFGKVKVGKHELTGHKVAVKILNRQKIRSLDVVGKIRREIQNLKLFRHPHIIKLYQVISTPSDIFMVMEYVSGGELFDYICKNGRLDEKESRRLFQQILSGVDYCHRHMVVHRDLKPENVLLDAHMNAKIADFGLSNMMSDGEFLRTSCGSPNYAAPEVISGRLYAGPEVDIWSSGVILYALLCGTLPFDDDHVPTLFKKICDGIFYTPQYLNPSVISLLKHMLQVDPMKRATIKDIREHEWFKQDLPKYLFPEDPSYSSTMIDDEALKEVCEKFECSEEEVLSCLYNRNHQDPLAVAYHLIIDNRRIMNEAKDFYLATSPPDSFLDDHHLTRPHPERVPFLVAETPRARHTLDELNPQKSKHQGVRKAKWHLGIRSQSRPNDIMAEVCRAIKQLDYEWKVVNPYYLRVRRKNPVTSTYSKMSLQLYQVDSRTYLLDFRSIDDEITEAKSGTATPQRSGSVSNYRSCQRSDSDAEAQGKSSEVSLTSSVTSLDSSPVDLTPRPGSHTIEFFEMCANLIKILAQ

[9] = target: 5'-AMP-activated protein kinase catalytic subunit alpha-1 (Homo sapiens) (UniProt Q13131); settings: at 1 µM
[10] = target: 5'-AMP-activated protein kinase catalytic subunit alpha-2 (Homo sapiens) (UniProt P54646); settings: at 0.1 µM;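 further: mean inhibition measured on the AMPK complex of alpha2, beta1 and gamma1 subunits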
Sequence of 5'-AMP-activated protein kinase catalytic subunit alpha-2 (Homo sapiens) (P54646 whole entry, looked up): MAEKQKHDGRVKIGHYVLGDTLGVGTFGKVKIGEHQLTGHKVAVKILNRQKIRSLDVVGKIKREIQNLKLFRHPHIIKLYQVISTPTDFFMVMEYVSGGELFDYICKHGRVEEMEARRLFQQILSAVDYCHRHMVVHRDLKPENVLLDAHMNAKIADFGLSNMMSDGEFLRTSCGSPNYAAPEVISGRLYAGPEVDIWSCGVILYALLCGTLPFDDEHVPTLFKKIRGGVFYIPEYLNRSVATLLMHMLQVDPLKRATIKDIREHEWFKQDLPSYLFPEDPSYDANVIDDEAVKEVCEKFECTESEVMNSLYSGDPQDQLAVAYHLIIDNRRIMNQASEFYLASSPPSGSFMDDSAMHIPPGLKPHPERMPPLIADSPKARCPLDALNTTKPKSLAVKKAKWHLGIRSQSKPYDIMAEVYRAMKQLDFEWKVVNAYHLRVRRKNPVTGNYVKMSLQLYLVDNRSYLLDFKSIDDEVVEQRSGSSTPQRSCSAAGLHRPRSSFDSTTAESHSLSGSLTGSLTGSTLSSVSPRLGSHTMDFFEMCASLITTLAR

Sequence of Ribosomal protein S6 kinase alpha-6 (Homo sapiens) (Q9UK32 whole entry): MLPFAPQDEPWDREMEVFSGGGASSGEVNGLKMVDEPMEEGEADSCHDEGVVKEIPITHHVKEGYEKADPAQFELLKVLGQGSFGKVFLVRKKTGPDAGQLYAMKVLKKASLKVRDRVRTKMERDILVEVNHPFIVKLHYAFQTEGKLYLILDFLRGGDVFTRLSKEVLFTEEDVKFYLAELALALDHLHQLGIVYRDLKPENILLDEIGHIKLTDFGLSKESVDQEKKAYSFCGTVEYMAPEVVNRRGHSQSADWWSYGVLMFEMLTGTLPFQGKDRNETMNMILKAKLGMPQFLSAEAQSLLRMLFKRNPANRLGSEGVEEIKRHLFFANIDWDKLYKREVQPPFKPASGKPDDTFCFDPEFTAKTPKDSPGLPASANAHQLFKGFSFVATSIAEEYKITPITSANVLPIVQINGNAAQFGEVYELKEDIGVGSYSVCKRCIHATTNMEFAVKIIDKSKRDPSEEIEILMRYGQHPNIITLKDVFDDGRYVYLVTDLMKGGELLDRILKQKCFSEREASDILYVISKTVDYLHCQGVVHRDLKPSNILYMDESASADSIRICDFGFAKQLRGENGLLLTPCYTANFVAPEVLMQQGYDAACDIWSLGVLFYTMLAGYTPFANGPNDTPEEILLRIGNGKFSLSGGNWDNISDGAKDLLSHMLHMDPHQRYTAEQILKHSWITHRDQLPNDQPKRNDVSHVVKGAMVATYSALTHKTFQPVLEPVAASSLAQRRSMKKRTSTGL

SMILES | inhibition [1] | inhibition [2] | inhibition [3] | inhibition [4] | inhibition [5] | inhibition [6] | inhibition [7] | inhibition [8] | inhibition [9] | inhibition [10]
NS(=O)(=O)c1ccc(N/C=C2\C(=O)Nc3ccc4ncsc4c32)cc1 | 59.9% | 9.85% | 47.5% | 4.72% | 18.4% | 3.8% | 10.2% | 21.1% | 59.9% | 14.4%
NS(=O)(=O)c1ccc(-c2ccc3c(NC(=O)C4CC4)n[nH]c3c2)cc1 | 3.54% | 0.35% | 14.6% | -0.5% | 3.35% | -0.5% | -1.93% | 2.61% | 2.22% | -0.68%
Cc1cc(-c2ccco2)cc(C)c1/C=C/c1cncc(-c2nn[nH]n2)c1 | -0.53% | 2.78% | 0.73% | -0.62% | -1.7% | -0.03% | -0.92% | 0.43% | 1.33% | 0.25%
Nc1nonc1-c1nc2cnccc2n1C1CCCCC1 | 30.9% | 1.2% | 13.2% | 5.9% | 40.5% | 7.01% | 41.7% | 0.66% | 5.36% | -0.2%
NC(=O)c1sc(-n2cnc3cc(C(F)(F)F)ccc32)cc1OCc1ccccc1Br | 1.95% | 1.54% | 2.43% | 0.68% | -0.08% | -0.31% | 4.18% | 2.29% | 2.17% | 2.18%
COc1cc(C=NNc2ncnc3c2cnn3Cc2ccccc2)ccc1O | 2.26% | -3.31% | 3.11% | -3% | -2.21% | -2.5% | -0.29% | -1.23% | -0.19% | -2.17%
CCn1c(-c2nonc2N)nc2c(C#CC(C)(C)O)ncc(OCC3CCNCC3)c21 | 7.82% | 5.12% | 10.5% | 2.67% | 8.07% | 21.6% | 67.4% | 13.8% | 51.9% | 3.32%
